Test results as given in PMC7826789 (International Journal of Molecular Sciences, 2021).

Experiments:
Conditions in all cases: Compound Concentration (nM):1000
[1] = tested on: T1, JNK1
T1 construct: gene MAPK8

[2] = tested on: T2, JNK2
T2 construct: gene MAPK9

[3] = tested on: T3, JNK3
T3 construct: gene MAPK10

[4] = tested on: KIT(A829P)
[5] = tested on: KIT(D816H)
[6] = tested on: KIT(D816V)
[7] = tested on: KIT(L576P)
[8] = tested on: KIT(V559D)
[9] = tested on: KIT(V559D,T670I)
[10] = tested on: KIT(V559D,V654A)
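Also: KINOMEscan scanMAX binding as percent activity remaining versus control; lower means stronger binding.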

Compound	Percent Control [1] [%]	Percent Control [2] [%]	Percent Control [3] [%]	Percent Control [4] [%]	Percent Control [5] [%]	Percent Control [6] [%]	Percent Control [7] [%]	Percent Control [8] [%]	Percent Control [9] [%]	Percent Control [10] [%]
Cl.c1ccc(Cc2nc3ccc(Nc4ncnc5ccccc45)cc3[nH]2)cc1 [GR269666A]	91	100	100	100	100	100	100	91	100	85
CCS(=O)(=O)c1ccc(OC)c(Nc2ncc(-c3cccc(F)c3)o2)c1 [GW621970X]	69	92	94	63	51	39	3	4.8	35	90
CCS(=O)(=O)c1ccc(OC)c(Nc2ncc(-c3cccc(OC)c3)o2)c1 [GW580509X]	76	89	95	83	52	42	0	2.3	66	79
COc1cccc(-n2ncc3c(N/N=C/c4ccncc4)ncnc32)c1 [GW784752X]	99	83	96	100	46	100	84	89	38	100
COc1ccc2[nH]c3c4[nH]c5ccc(OC)cc5c4c4c(c3c2c1)C(=O)NC4=O [GW296115X]	82	55	31	15	6.6	1.7	8.2	9	49	66
NS(=O)(=O)c1ccc(N/N=C2\C(=O)Nc3ccc(Cl)cc32)cc1 [GW280670X]	84	100	100	100	100	100	67	81	100	58
Cc1cc(O)cc(C)c1/C=C/c1cncc(C(N)=O)c1 [GW435821X]	84	100	100	92	65	90	4.4	1	100	95
CN1CCN(C(=O)c2ccc(NC(=O)Nc3ccc(N(C)c4ccnc(Nc5ccc(CS(C)(=O)=O)cc5)n4)cc3)cc2)CC1.Cl [GW830263A]	5.5	19	8.6	0	27	23	0	0	0.1	9.1
O=C(Nc1n[nH]c2nc(-c3ccc(O)cc3)c(Br)cc12)C1CC1 [SB-725317]	35	85	80	100	100	94	56	71	100	96
COc1cc(N2CCN(C(C)C)CC2)ccc1Nc1nc(Nc2ccc(F)cc2C(=O)NC[C@@H](O)CO)c2cc[nH]c2n1 [GSK1392956A]	0	0.1	0.1	88	57	100	100	100	96	98
CC1=C(C(=O)Nc2ccc3[nH]ncc3c2)C(c2ccc3ccccc3c2)CC(=O)N1 (stereo not shown) [GSK270822A]	78	80	82	55	70	78	71	72	84	98
COc1cc(C=NNc2ncnc3c2cnn3-c2ccccc2)ccc1O [GW513184X]	99	94	82	100	84	40	17	35	65	74
CCn1c(-c2nonc2N)nc2c(C#CC(C)(C)O)nc(OCCNC)cc21.Cl [GSK949675]	97	100	96	98	22	13	100	100	100	100
COC(=O)Nc1nc2ccc(Oc3ccc(NC(=O)Nc4cc(C(F)(F)F)ccc4F)cc3)cc2s1.Cl [GW693917A]	87	60	79	1.9	39	61	0	0.2	2.5	20
COc1ccc(COc2ccc(Cc3cnc(N)nc3N)cc2OC)cc1 [GW632580X]	85	93	94	100	68	96	93	96	100	100
NS(=O)(=O)c1ccc(Nc2ncc(-c3ccccc3)o2)cc1 [GW572399X]	64	100	99	92	100	100	37	26	92	100
COc1cc2ncnc(Nc3ccc4c(cnn4Cc4ccccc4)c3)c2cc1OC.Cl [GW282449A]	100	100	100	100	100	100	100	98	100	93
Cl.O=S1CCN(Cc2ccc(-c3ccc4ncnc(Nc5ccc(OCc6ccccc6)c(F)c5)c4c3)o2)CC1 [GW576924A]	100	100	100	100	100	100	100	100	94	100
COc1cc(/C=N/Nc2ncnc3[nH]ncc23)ccc1O [GW578748X]	40	49	37	36	26	22	51	44	100	52
NS(=O)(=O)c1ccc(N/N=C2\C(=O)Nc3ccc(C(=O)NCc4ccncc4)cc32)cc1 [GW300657X]	55	40	38	47	14	61	83	87	89	100

Compound	Percent Control [1] [%]	Percent Control [2] [%]	Percent Control [3] [%]	Percent Control [4] [%]	Percent Control [5] [%]	Percent Control [6] [%]	Percent Control [7] [%]	Percent Control [8] [%]	Percent Control [9] [%]	Percent Control [10] [%]
Cl.O=C(Nc1ccc(Oc2ccc3[nH]c(NC(=O)c4ccccc4)nc3c2)cc1)Nc1cc(C(F)(F)F)ccc1F [GW709042A]	85	99	100	20	84	79	2.9	0.8	4.9	20
Cl.O=C(Nc1ccc(Oc2ccc3[nH]c(NC(=O)c4ccco4)nc3c2)cc1)Nc1cc(C(F)(F)F)ccc1F [GW683134A]	85	86	100	15	96	48	0	0	2.3	10
C/C(Nc1ccc(S(N)(=O)=O)cc1)=C1/C(=O)Nc2ccccc21 [GW335962X]	32	31	30	76	73	92	90	100	80	87
Cl.O=C(O[C@H]1CN[C@H](C#Cc2cc3ncnc(Nc4ccc5c(cnn5Cc5ccccc5)c4)c3s2)C1)N1CCOCC1 [GSK200398A]	90	91	88	100	69	100	100	100	87	100
COc1cccc(-c2c[nH]c3c(N/N=C/c4ccncc4)ncnc23)c1 [GW814408X]	99	97	90	27	12	9.8	2.1	1.7	12	33
COc1ccc2cc(-c3c(-c4ccncc4)nc(-c4ccc(S(C)(=O)=O)cc4C)n3C)ccc2c1 [SB-633825]	73	24	20	52	46	74	77	65	88	89
NS(=O)(=O)c1ccc(N/N=C2\C(=O)Nc3ccc(C(=O)NCCc4c[nH]cn4)cc32)cc1 [GW300660X]	61	89	96	85	41	94	100	100	100	100
CC(C)COC(=O)c1ccc2c(c1)/C(=C/Nc1ccc(S(N)(=O)=O)cc1)C(=O)N2 [GW416981X]	44	65	71	53	20	22	57	100	100	100
COc1cc(C)c(N(C)C(=O)CN(C)C)cc1Nc1nc(Nc2cccc(F)c2C(N)=O)c2cc[nH]c2n1 [GSK2219385]	88	74	83	100	60	81	100	100	100	93
CN(C)CCNC(=O)Nc1ccc(N(C)c2ccnc(Nc3ccc(CS(C)(=O)=O)cc3)n2)cc1.Cl [GW830900A]	43	65	55	31	45	52	0	0	14	72
O=C1Nc2ccc(C(=O)c3ccco3)cc2C1=Cc1cc(Cl)c(O)c(Cl)c1 [GW406108X]	64	70	64	83	69	81	38	52	78	100
CC1=C(C(=O)Nc2ccc3[nH]ncc3c2)C(c2ccc(Cl)c(Cl)c2)CC(=O)N1 (stereo not shown) [GSK299115A]	84	73	77	79	78	94	100	100	94	100
C[C@@H](Oc1cc(-n2cnc3ccc(OC4CCN(C)CC4)cc32)sc1C(N)=O)c1ccccc1Cl [GSK579289A]	82	98	96	49	1.7	48	31	30	41	95
COc1cc2ncn(-c3cc(O[C@H](C)c4ccccc4Cl)c(C(N)=O)s3)c2cc1OC [GSK237701A]	88	79	81	11	14	14	34	33	12	81
Nc1ncnc2occ(-c3ccc(NC(=O)Nc4cc(C(F)(F)F)ccc4F)cc3)c12 [GW770249X]	99	9.2	100	7.5	32	14	0	0	0.5	7.5
NS(=O)(=O)c1ccc(N/N=C2\C(=O)Nc3ccc(-c4cnco4)cc32)cc1 [GW276655]	87	83	83	79	69	100	55	58	100	100
CN(C)c1cc2c(Nc3ccc4c(cnn4Cc4ccccc4)c3)ncnc2cn1 [GW282974X]	87	92	82	70	62	90	100	100	96	100
COc1ccc2c(-c3ccnc(Nc4cccc(OC(F)(F)F)c4)n3)cnn2n1 [GW810372X]	22	60	41	83	77	87	88	88	86	100
CCc1ccc(Oc2nccc(-c3c(-c4ccc(F)cc4)ncn3C3CCNCC3)n2)cc1 [SB-242719]	65	15	17	94	73	100	85	95	94	74
COc1ccccc1-c1cc(/C=C2\C(=O)Nc3ncc(Br)cc32)cc(Br)c1O [GW442130X]	52	43	30	100	100	100	76	65	100	62
